# Assay results from article PMC8159961, “Exploring protein hotspots by optimized fragment pharmacophores” (Nature Communications, 2021).
# Values without a mark were called inactive. How the calls were made is not given here.
# Target: 5-HT1A receptor (human, UniProt P08908)
# Test: primary screen, binary call; higher = more effect of the substance
# Set-up: hit call from the mean of at least two separate experiments
# Details: 10 µM
# Procedure: GPCR radioligand binding assays were performed in HEK293 cells with stable expression of human 5-HT1A, 5-HT6, and 5-HT7b receptors (prepared with the use of Lipofectamine 2000). Non-specific binding was defined with 10 µM of 5-HT in 5-HT1AR and 5-HT7R binding experiments, whereas 10 µM of mianserin was used in 5-HT6R assays, respectively. Each compound was tested at 10 µM concentration. Results were expressed as means of at least two separate experiments.
# Sequence of 5-HT1A receptor (P08908 whole entry, looked up): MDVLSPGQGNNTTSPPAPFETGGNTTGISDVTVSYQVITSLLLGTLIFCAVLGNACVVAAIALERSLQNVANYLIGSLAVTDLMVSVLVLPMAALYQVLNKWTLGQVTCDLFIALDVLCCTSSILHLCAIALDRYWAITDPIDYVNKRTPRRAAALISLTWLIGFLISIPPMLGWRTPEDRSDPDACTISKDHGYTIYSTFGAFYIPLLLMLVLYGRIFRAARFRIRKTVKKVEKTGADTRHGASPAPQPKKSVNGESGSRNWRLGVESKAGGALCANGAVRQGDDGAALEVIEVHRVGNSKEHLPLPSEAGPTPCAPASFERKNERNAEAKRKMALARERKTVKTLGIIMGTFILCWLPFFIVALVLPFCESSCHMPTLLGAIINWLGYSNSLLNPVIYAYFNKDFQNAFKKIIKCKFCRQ
row,Compound,5-HT1
1,Fc1ccc2c(C3CCNCC3)c[nH]c2c1,1 (active)
2,O=C(Nc1ccccc1)C1CC1,0
3,c1ccc(-c2ccncc2)cc1,0
4,O=C1CC(CSc2ccc(Cl)cc2)=NN1,0
5,O=C1NC(=O)/C(=C\c2cccs2)N1,0
6,O=C1NC(=O)C2(CCc3ccccc32)N1 (stereo not shown),0
7,O=C1CCN(c2ccccn2)CC1,0
8,COc1ccc(CN2CCNCC2)cc1F,0
9,Nc1ccc(-c2ccccc2)cc1C(=O)O,0
10,N#CC1CCS(=O)(=O)C1 (stereo not shown),0
11,O=C(O)CC1CCC(=O)N1 (stereo not shown),0
12,CCn1cnc2ccccc21,0
13,O=C(O)c1ccc(CN2CCOCC2)cc1,0
14,CCc1ccc(NC2=NCCCS2)cc1,0
15,O=C(CN1CCCC1)c1ccccc1Cl,1 (active)
16,Nc1nnc(-c2cccs2)[nH]1,0
17,O=C1CCC(=O)N(c2ccccc2)N1,0
18,CC(CN)N1CCc2sccc2C1 (stereo not shown),0
19,Oc1nnc(-c2ccccc2)o1,0
20,c1ccc2sc(N3CCNCC3)nc2c1,1 (active)

row,Compound,5-HT1
1,Cc1ccc(CCNc2ccccc2)cn1,0
2,COc1ccccc1N1CCNCC1,1 (active)
3,O=C1CNCCN1c1ccccc1,0
4,CCCN1C(=O)CC(=O)NC1=S,0
5,CS(=O)(=O)c1ccc(N2CCNCC2)cc1,0
6,Cc1nccn1Cc1cccc(C#N)c1,0
7,C1=C[C@H]2O[C@@H]1c1ccccc12,0
8,CC(=O)c1ccc2c(c1)CCCN2,0
9,O=C1NC2(CCCC2)Nc2ccccc21,0
10,Cc1ccc(C)n1Cc1ccccc1Cl,0
11,Fc1ccc(CC2CCCNC2)cc1 (stereo not shown),0
12,Oc1cnc(-c2ccccc2)nc1,0
13,c1ccc2oc(C3CCCNC3)nc2c1 (stereo not shown),1 (active)
14,Clc1ccc2nnnn2n1,0
15,CC1C(=O)NC(=O)N1c1ccc(Cl)cc1 (stereo not shown),0
16,COc1ccc(C2=CCNCC2)cc1,0
17,O=c1[nH]ncc2c1oc1ccccc12,0
18,COc1ccccc1C1CCNCC1,1 (active)
19,NC(c1ccccc1)c1ccccc1,0
20,N#CCCN1CCc2ccccc21,0
